“And” between values parts separate entries of the source, which are not always exact repeats. Equal values may be shown once. Out of some 5,500 compounds screened, about 2,000 (36%) were called active. Another 18% or so got no clear call; they are omitted. Rule as the data show it: active = normalized growth mostly below about 0.91 (no sharp cut-off); inconclusive = no clear call, values can overlap the other calls; inactive = mostly above about 0.92. The list shows a part of the results.
Assay: chemical genetic growth profiling, strain panel (AID 1159580);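 also: tested at 20 µM; growth read once vehicle control cultures reached saturation at 30 °C; 1 = growth at the plate median or of vehicle wells; lower values mean less growth of the strain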
Details: S. cerevisiae deletion strains, growth OD

Measured: normalized growth

CCC(=O)OCC(=O)C1(OC(=O)CC)C(C)CC2C3CCC4=CC(=O)C=CC4(C)C3(Cl)C(O)CC21C (stereo unspecified)
inactive: locus YAL021C, strain ccr4, hits give low values 0.99 | locus YAL026C, strain drs2, hits give low values 1 | locus YAL030W, strain snc1, hits give low values 0.999 | locus YBL061C, strain skt5, hits give low values 0.98 | locus YBR009C, strain hhf1, hits give low values 0.996 | locus YBR021W, strain FUR4, hits give low values 1.04 | locus YBR023C, strain chs3, hits give low values 0.979 | locus YBR171W, strain sec66, hits give low values 0.963 | locus YBR229C, strain ROT2, hits give low values 1.02 | locus YBR231C, strain swc5, hits give low values 0.972 | locus YBR279W, strain paf1, hits give low values 0.99 | locus YCL011C, strain gbp2, hits give low values 1 | locus YCL016C, strain dcc1, hits give low values 1.01 | locus YCL029C, strain bik1, hits give low values 0.993 | locus YCL061C, strain MRC1, hits give low values 0.991 | locus YCL069W, strain vba3, hits give low values 0.977 | locus YCR088W, strain abp1, hits give low values 0.993 | locus YDL005C, strain med2, hits give low values 0.97 | locus YDL035C, strain GPR1, hits give low values 1.03 | locus YDL040C, strain nat1, hits give low values 0.973 | locus YDL074C, strain BRE1, hits give low values 1.03 | locus YDL101C, strain DUN1, hits give low values 1.01 | locus YDL185W, strain tfp1, hits give low values 0.998 | locus YDL192W, strain arf1, hits give low values 0.997 | locus YDR001C, strain nth1, hits give low values 0.989 | locus YDR069C, strain doa4, hits give low values 0.959 | locus YDR101C, strain arx1, hits give low values 0.969 | locus YDR137W, strain rgp1, hits give low values 0.932 | locus YDR150W, strain NUM1, hits give low values 1.01 | locus YDR159W, strain sac3, hits give low values 0.959 | locus YDR162C, strain NBP2, hits give low values 1.04 | locus YDR195W, strain ref2 0.975 | locus YDR297W, strain sur2, hits give low values 0.979 | locus YDR318W, strain mcm21, hits give low values 0.993 | locus YDR334W, strain swr1, hits give low values 0.991 | locus YDR335W, strain msn5, hits give low values 0.966 | locus YDR388W, hits give low values 0.99 | locus YDR392W, strain spt3, hits give low values 1.03 | locus YDR502C, strain sam2, hits give low values 0.994 | locus YEL003W, strain gim4, hits give low values 0.973 | locus YEL037C, strain rad23, hits give low values 0.975 | locus YEL061C, strain CIN8 (second series), hits give low values 0.975 | locus YEL061C, strain CIN8, hits give low values 1.01 | locus YER015W, strain faa2, hits give low values 0.986 | locus YER016W, strain bim1, hits give low values 0.996 | locus YER110C, hits give low values 0.984 | locus YER111C, strain swi4, hits give low values 0.967 | locus YER155C, strain BEM2 (second series), hits give low values 0.995 | locus YER155C, strain BEM2, hits give low values 1.01 | locus YER167W, strain BCK2, hits give low values 1.02 | locus YFR010W, strain ubp6, hits give low values 0.957 | locus YGL078C, strain dbp3, hits give low values 0.99 | locus YGL086W, strain mad1, hits give low values 0.989 | locus YGL167C, strain pmr1, hits give low values 0.948 | locus YGL173C, strain kem1, hits give low values 0.952 | locus YGL227W, strain vid30, hits give low values 0.983 | locus YGL240W, strain doc1, hits give low values 0.974 | locus YGL248W, strain PDE1, hits give low values 1.02 | locus YGL253W, strain hxk2, hits give low values 0.926 | locus YGR135W, strain pre9, hits give low values 1 | locus YGR229C, strain SMI1, hits give low values 1.03 | locus YGR252W, strain gcn5, hits give low values 1.02 | locus YHR013C, strain ard1, hits give low values 0.987 | locus YHR027C, strain rpn1, hits give low values 0.999 | locus YHR030C, strain SLT2, hits give low values 1.01 and 1.11 | locus YHR079C, strain IRE1 (second series), hits give low values 0.985 | locus YHR079C, strain IRE1, hits give low values 1.05 | locus YHR094C, strain hxt1, hits give low values 0.989 | locus YHR129C, strain ARP1, hits give low values 1.02 | locus YHR142W, strain chs7, hits give low values 0.913 | locus YHR200W, strain rpn10, hits give low values 0.99 | locus YIL066C, strain RNR3, hits give low values 1.03 | locus YIL073C, strain SPO22, hits give low values 1.01 | locus YIL125W, strain kgd1, hits give low values 0.99 | locus YIR030C, strain dcg1, hits give low values 0.984 | locus YJL092W, strain hpr5, hits give low values 0.978 | locus YJL095W, strain BCK1 (second series), hits give low values 0.982 | locus YJL095W, strain BCK1, hits give low values 1.02 and 1.04 | locus YJL115W, strain asf1, hits give low values 0.973 | locus YJL129C, strain trk1, hits give low values 0.922 | locus YJL134W, strain LCB3, hits give low values 1.01 | locus YJL154C, strain vps35, hits give low values 0.965 | locus YJL164C, strain tpk1, hits give low values 1.01 | locus YJL166W, strain qcr8, hits give low values 0.947 | locus YJL168C, strain set2, hits give low values 0.991 | locus YJL187C, strain SWE1 (second series), hits give low values 1

— PubChem BioAssay AID1159580 (chemical genetic matrix, 2015)
